# Rows were chosen to be rich in hits. Some 3.5% of all compounds tested hit in one or more screens of this group.
# Anthrax LF inh2 – Bacillus anthracis LF protease inhibitors, primary screen, biochemical, multiplex microsphere, MLPCN library | inhibition, % at 10 µM | Lethal factor (Bacillus anthracis), P15917 | AID 588501, 2011 | multiplex microsphere protease cleavage assay | 360,000 compounds, 0.12% hits
# Target sequence (P15917 whole entry, looked up): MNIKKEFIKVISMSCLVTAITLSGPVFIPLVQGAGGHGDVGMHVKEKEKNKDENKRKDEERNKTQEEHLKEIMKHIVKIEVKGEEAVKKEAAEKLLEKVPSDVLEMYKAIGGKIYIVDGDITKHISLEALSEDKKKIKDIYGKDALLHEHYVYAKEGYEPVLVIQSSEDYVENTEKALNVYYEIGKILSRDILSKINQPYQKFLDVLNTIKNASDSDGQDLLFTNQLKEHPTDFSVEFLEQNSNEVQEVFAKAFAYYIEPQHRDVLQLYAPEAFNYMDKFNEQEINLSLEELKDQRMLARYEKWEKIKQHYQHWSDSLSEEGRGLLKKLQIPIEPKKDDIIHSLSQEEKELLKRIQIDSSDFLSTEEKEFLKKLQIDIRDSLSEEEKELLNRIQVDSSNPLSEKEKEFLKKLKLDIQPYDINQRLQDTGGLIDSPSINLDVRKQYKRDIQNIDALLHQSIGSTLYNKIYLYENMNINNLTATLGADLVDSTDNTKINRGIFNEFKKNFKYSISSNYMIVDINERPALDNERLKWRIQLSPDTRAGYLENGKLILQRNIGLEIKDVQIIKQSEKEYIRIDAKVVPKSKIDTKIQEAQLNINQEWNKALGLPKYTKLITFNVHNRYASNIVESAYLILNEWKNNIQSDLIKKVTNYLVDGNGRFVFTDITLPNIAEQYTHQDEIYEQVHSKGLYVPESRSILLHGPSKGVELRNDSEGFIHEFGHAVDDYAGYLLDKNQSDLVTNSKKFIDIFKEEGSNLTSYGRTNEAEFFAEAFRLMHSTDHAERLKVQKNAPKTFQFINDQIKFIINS
# BoNT-F LC inh – BoNT/F light chain protease inhibitors, primary screen, biochemical, flow cytometry, MLPCN library; Botulinum neurotoxin type F light chain protease (Clostridium botulinum); Multiplex microsphere protease cleavage assay; inhibition, % at 10 µM; 360,000 compounds, 0.22% hits; AID 588497, 2011; in the data active = inhibition above about 35%, passing the limit was not always enough; inconclusive = no clear call, values can overlap the other calls
# Autofluor counter – flagged as autofluorescent in microsphere protease counterscreen | compound autofluorescence counterscreen, microsphere flow cytometry; active compounds read high | fluorescence intensity (concentration not given with the values) | 360,000 compounds, 3.1% hits | AID 624483; in the data active = fluorescence intensity above about 16000; inconclusive = no clear call, values can overlap the other calls
# BoNT A protease – BoNT/A light chain protease inhibitors, primary screen, biochemical, flow cytometry, MLPCN library | 360,000 compounds, 0.17% hits | Botulinum neurotoxin type A light chain protease (Clostridium botulinum A str. ATCC 3502) | multiplex microsphere protease substrate cleavage | AID 588499, 2011 | inhibition, % at 10 µM
# Hits are given with their value; i = inactive; ? = inconclusive; ! = a repeat was not active. Cut-off read from the data, not from the text of the source, unless noted: active = inhibition above about 30%; inconclusive = no clear call, values can overlap the other calls; inactive = below that.
SMILES,Anthrax LF inh2,BoNT-F LC inh,Autofluor counter,BoNT A protease
N#Cc1cc(-c2ccccc2)cnc1Sc1ccc(Cl)cc1,i,i,24808,i
CC(C)NC(=O)c1ccc2c(c1)N(CC(=O)NC1CCCCC1)C(=O)C(C)(C)O2,i,i,i,i
CCCNC(=O)C1(C)CCN(C(=O)c2ccc(OC)cc2OC)C1 (stereo not drawn),i,i,i,i
CCCn1c(=O)c2ccccc2n2c(SCc3c(C(=O)OCC)oc4ccccc34)nnc12,i,i,i,i
CCOC(=O)c1c(C)[nH]c(C)c1C(=O)COC(=O)CCOc1ccccc1OC,i,i,i,i
CCN(CC(=O)Nc1ccccc1C(F)(F)F)C(=O)/C=C/c1ccc(Cl)c([N+](=O)[O-])c1,i,i,i,i
CCCn1c2ccccc2c2nnc(SCC(=O)OCC)nc21,i,i,i,i
CCOC(=O)CN1C(=O)C(O)(CC(=O)c2cccc(OC)c2)c2ccccc21 (stereo not drawn),i,i,23744,i
COc1ccc(CCNC(=O)C2CCCN(c3nc4ccccc4s3)C2)cc1OC (stereo not drawn),i,i,i,i
CS(=O)(=O)Nc1ccc(C(=O)Nc2ccccc2C(=O)N2CCCC2)cc1,i,i,20057,i
Cc1ccc2nc(-c3ccc(O)cc3)oc2c1,i,i,i,i
Cn1c(=O)oc2ccc(C(=O)CSc3nnnn3-c3ccccc3)cc21,i,i,19593,?
O=C(c1ccco1)N1CCN(S(=O)(=O)c2ccccc2)CC1,i,i,i,i
Cc1cnc(CNC(=O)c2csc([C@H]3C[C@H](O)[C@@H](CO)O3)n2)cn1,i,i,i,i
CCOC(=O)CSc1nnnn1-c1cc(OC)ccc1OC,i,i,16299,i
Cc1ccc(S(=O)(=O)Nc2nc3c(s2)C(=O)CC(C)(C)C3)cc1,i,i,i,i
Cc1ccc(-n2nc(C(=O)O)cc2-c2ccccc2)cc1,i,i,22097,i
Cn1cc(C(=O)NC2CCCCC2)c(=O)c2cc(S(=O)(=O)N3CCCC3)ccc21,i,i,i,i
COc1cccc(NC(=O)c2oc3ccccc3c2NC(=O)C2CC2)c1,i,i,24287,?
Cc1cccc(OCC(=O)NCCN2CCOCC2)c1,i,i,20366,i
CCCNC(=O)c1cc(C2CCCN(C(=O)c3cc(F)ccc3C)C2)on1 (stereo not drawn),i,i,i,i
CC(=O)c1c(N2CCN(c3ccccc3)CC2)nc(=S)n(-c2ccccc2)c1C,i,i,i,i
O=C(O)c1cc(NN=C2CCN(Cc3ccccc3)CC2)ccc1Cl,i,42,i,i
COc1ccc(S(=O)(=O)N2CCOC2CNC(=O)C(=O)NCC(C)C)cc1OC (stereo not drawn),i,i,?,i
COC(=O)c1cccc(NC(=O)C2COc3ccccc3O2)c1 (stereo not drawn),i,i,i,i
SMILES,Anthrax LF inh2,BoNT-F LC inh,Autofluor counter,BoNT A protease
CC(C)NC(=O)c1ccc2sc([C@@H]3O[C@H](CO)[C@H](O)[C@H](O)[C@H]3O)nc2c1,i,i,i,i
CC1=C(C(=O)OCc2ccccc2)C(c2ccc(C#N)cc2)NC(=O)N1CCCC(=O)O (stereo not drawn),i,i,i,i
COc1cccc(/C=N/n2cnc3ccccc32)c1OC,i,i,16900,i
COc1cccc2cc(C(C)=O)c(=O)oc12,i,i,19894,i
O=C1[C@@H]2Cc3ccccc3CN2C(=O)N1c1cccc(F)c1,i,i,i,i
Cc1ccc(C)c(Nc2c(F)c(F)c(F)c(F)c2C(=O)O)c1,i,i,i,i
C[C@@]12C(=O)Nc3ccccc3C(=O)N1[C@H]1c3cc(Br)ccc3OC[C@@H]1[C@@H]2c1ccccc1,i,i,i,i
Cc1ccc(NC(=O)NC2CCCCC2)cc1Cl,i,i,21618,i
CCOc1ccc(NC(=O)CN(C)C(=O)C2CCCO2)cc1OCC (stereo not drawn),i,i,?,i
COCC(=O)N1C[C@H]2CON(C)[C@H]2C[C@H]1c1cccc(-c2ccccc2)c1,i,i,i,i
CC(C)(C)OC(=O)C[C@@H]1C/C=C\C[C@@H](CC(=O)NCCO)C(=O)NC[C@H](c2ccccc2)OC1=O,i,i,i,i
Cc1ccc2c(c1)N(CC(=O)N1CCCc3ccccc31)C(=O)CO2,i,i,16620,i
Cc1nc(=S)n(-c2ccccc2)[nH]1,i,?,i,i
COC(=O)C=C1CCC2C3CC(F)C4(O)CC(=O)CCC4(C)C3C(=O)CC12C (stereo not drawn),i,i,i,i
Cc1ccc2c(c1)N(CC(=O)N1CCCCC1)C(=O)CO2,i,i,i,i
c1ccc(CNc2ccccn2)cc1,i,?,i,?
CCn1c(=O)n(CCc2ccccc2)c(=O)c2c3c(sc21)CCCC3,i,i,22638,i
COc1ccc(NC(=O)c2ccc(-n3cccn3)nc2)cc1,i,i,22260,i
Cc1nc2c(oc3ccccc32)c(=O)o1,i,i,16908,i
Cc1ccc(S(=O)(=O)N2CCCCC2)cc1C(=O)OC1CCCCC1=O (stereo not drawn),i,i,i,i
Cc1noc(NS(=O)(=O)c2ccc(NC(=O)c3cnc4n(c3=O)CCS4)cc2)c1C,i,i,21016,i
CC(C)CC(=O)NCCc1ccncc1,i,i,22906,i
CN(C(=O)CN1C(=O)c2cccc(N)c2C1=O)C1CCCCC1,i,i,i,i
O=C(O)CCN1C(=O)c2ccc(Oc3ccc4c(c3)C(=O)N(CCC(=O)O)C4=O)cc2C1=O,i,i,19401,i
CC1CN(C(=O)c2cc3c(=O)n4ccccc4nc3s2)CC(C)O1 (stereo not drawn),i,i,16544,i
SMILES,Anthrax LF inh2,BoNT-F LC inh,Autofluor counter,BoNT A protease
CCCN(CCC)CCSc1nc(O)c(C(C)C)c(=O)[nH]1,i,i,18038,?
COc1cc(NC(=O)Cn2c(C)cc3ccccc3c2=O)cc(OC)c1OC,i,i,i,i
Cc1nn(-c2ccccc2)c(C)c1NC(=O)COC(=O)C1CC(=O)N(CCc2ccccc2)C1 (stereo not drawn),i,i,?,i
Cc1nn(-c2ccccc2)c(C)c1CNC(=O)c1ccc(S(=O)(=O)NCc2ccco2)cc1,i,i,i,i
COn1c(SC2CCCCC2)nc2ccccc2c1=O,i,i,17818,i
Cc1ccc2[nH]c(=O)c(COC(=O)C3CCCCC3)cc2c1,i,i,i,i
O=C(/C=C/c1ccc(Cl)cc1)NCCc1ccccc1,i,i,i,i
CN(C)CCOCCSc1ccc(Cl)cc1,i,i,23961,i
Cc1ccc2[nH]cc(C(=O)CN3CCN(c4ccccc4F)CC3)c2c1,i,i,19645,i
O=C(O)c1ccc(OCCN2CCCC2=O)cc1,i,i,19644,i
COC(=O)C1C(=O)C2=C(CC1C)NC(C)=C(C(=O)OC1CCCC1)C2c1ccc(N(C)C)cc1 (stereo not drawn),i,i,i,i
CCc1ccccc1OCC(=O)Nc1ccc(N2CCCC2)cc1C,i,i,23739,i
OCc1ccccc1NC(=S)Nc1cccnc1,i,i,25402,i
COc1ccc(OCc2nnc(SCC(N)=O)n2N)cc1,i,i,i,i

# Screening data (PubChem)
